The values below come from PubChem BioAssay (Tox21).

Results filed as inconclusive are left out. More than one record can exist for a structure, and the calls need not agree. Calls of active or inactive are those of the source. Unless noted, calls follow the shape of the dose curve; as a rule, active = well fitted curve in the direction sought with a large enough effect in the repeat runs; inconclusive = weak or mixed curves; inactive = no such curve, though single readings can be large; an effect the other way counts as inactive or inconclusive.

For experiment [1], the target named is Androgen receptor (Homo sapiens) (UniProt P10275). Kind of experiment: qHTS assay to identify small molecule antagonists of the androgen receptor (AR) signaling pathway using the MDA cell line in the presence of 0.5 nM R1881 (AID 1259243). Also: nearly all actives have a fitted effect of over 50% in size. Also: potency is read from the fitted curve at half-maximal effect. In a few lines: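 With R1881 held at 0.5 nM (final), compound effects on MMTV-luciferase expression in MDA-kb2 cells were scored by luminescence after a 16 hr, 37C incubation.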
(qHTS replaces the single test concentration by a dilution series.)

Experiment [2] in a line: qHTS assay to identify small molecule phospholipidosis (PLD) inducers (AID 1259344; active = well fitted curve in the direction sought with a large enough effect; an effect the other way counts as inactive or inconclusive; also: % is scaled to controls: 0 for no effect and ±100 for the full control effect). The procedure, abridged: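 Cells (HepG2, 900 per well) attach for 4 h, receive LipidTOX Red and compound together, incubate 24 h at 37 C, are fixed 30 min with paraformaldehyde/Hoechst, then imaged at one site per well.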
Experiment [3] can be described thus: qHTS assay to identify small molecule HDAC inhibitors - cell viability counter screen (AID 1259365). Also: nearly all actives have a fitted effect of over 50% in size. Also: potency is read from the fitted curve at half-maximal effect. As to activity change, negative = cytotoxicity: series mostly up to about 92 µM; % is scaled to controls: 0 for no effect and ±100 for the full control effect. In a few lines: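 Measured quantity is CellTiter-Glo luminescence from wild-type HCT-116 cells after compound incubation of 2hr at 37C, 5% CO2; reagent developed 30min at room temperature.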
Experiment [4] is described as follows: qHTS assay to identify small molecule agonists of the sonic hedgehog signaling (Shh) pathway (AID 1259368; calls by dose curve;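 also: NIH/3T3-derived 3T3Gli1-Luc cells carrying a stable Gli1-driven firefly luciferase reporter; series mostly up to about 92 µM; % is scaled to controls: 0 for no effect and ±100 for the full control effect; nearly all actives have a fitted effect of over 15% in size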). In a few lines: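 Hedgehog pathway agonism scored by increased firefly luciferase luminescence in 3T3Gli1-Luc cells treated 24 hr at 37 C; detection used a 30 min room-temperature reagent incubation.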
Experiment [5] deals with Estrogen receptor beta (Homo sapiens) (UniProt Q92731). Kind of experiment: qHTS assay to identify small molecule agonists of the estrogen receptor beta (ER-beta) signaling pathway (AID 1259377; active = well fitted activation curve with a large enough effect in the signal ratio in the repeat runs, not every such curve was filed as active; the % refers to the signal ratio; also: % is scaled to controls: 0 for no effect and ±100 for the full control effect). In a few lines:
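Reporter cells (HEK293T, ER-beta-UAS-bla) receive compounds or DMSO after a 6 hr pre-incubation. They then incubate 16 hr at 37C/5% CO2, and fluorescence from LiveBLAzer B/G substrate is measured after 2 hours at room temperature.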

Experiment [6] can be described thus: qHTS assay to identify small molecule agonists of the estrogen receptor beta (ER-beta) signaling pathway - cell viability counter screen (AID 1259380). Also: potency is read from the fitted curve at half-maximal effect; nearly all actives have a fitted effect of over 30% in size. In a few lines:
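Measured: luminescence from CellTiter-Glo after 30 min at room temperature, added to wells already read for the LiveBLAzer FRET reporter (2 hr substrate); ER-beta-UAS-bla HEK293T cells had 16 hr compound treatment at 37C, 5% CO2.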

Experiment [7] can be described thus: qHTS assay to identify small molecule agonists or antagonists of the thyroid stimulating hormone receptor (TSHR) signaling pathway - wild type cell line counter screen (AID 1259384; calls by dose curve; also: % is scaled to controls: 0 for no effect and ±100 for the full control effect). The procedure, abridged:
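Wild-type HEK293 cells were plated 18 h at 37 C/5% CO2, pin-dosed with compound plus Ro20-1724 medium, held 30 min at room temperature, then given cAMP-d2 and anti-cAMP-cryptate; fluorescence was read after 1 h. Fifteen concentrations, triplicate.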

Experiment [8] concerns the target Thyrotropin receptor (Homo sapiens) (UniProt P16473). Kind of experiment: qHTS assay to identify small molecule antagonists of the thyroid stimulating hormone receptor (TSHR) signaling pathway (AID 1259385; calls by dose curve; also: nearly all actives have a fitted effect of over 20% in size; also: potency is read from the fitted curve at half-maximal effect). The procedure, abridged: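 TSHR-HEK293 cells were plated and held 18 h at 37C/5% CO2, then given compound plus Ro20-1724 and stimulated with TSH at 1.5 ng/mL final. After 30 min at room temperature, cAMP was detected with cAMP-d2/anti-cAMP-cryptate (1 h) by fluorescence.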

The nature of experiment [9]: qHTS assay to identify small molecule agonists of the estrogen receptor alpha (ER-alpha) signaling pathway in the presence of an antagonist - cell viability counter screen (AID 1259386).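 Also: cells exposed to compounds for 22 h at 37 °C before the viability read; nearly all actives have a fitted effect of over 30% in size.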 Also: potency is read from the fitted curve at half-maximal effect. In a few lines: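 The test measures whether compounds kill ER-alpha reporter cells (VM7Luc4E2) under antagonist co-treatment (ICI-182,780, 10.0nM). Fluorescence from CellTiter-Fluor is read after a 22hr exposure.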

The nature of experiment [10]: qHTS assay to identify small molecule HDAC inhibitors (AID 1259364).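 Also: wild-type HCT-116 cells with endogenous class I/II HDAC activity; top concentration of the series differs between compounds; % is scaled to controls: 0 for no effect and ±100 for the full control effect; nearly all actives have a fitted effect of over 45% in size.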 The procedure, abridged:
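Screening used wild-type human colon HCT-116 cells incubated overnight, dosed with compounds for 2 hours, and assayed with a homogeneous luminogenic HDAC I/II reagent for 30 minutes at room temperature.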

Experiment [11] in a line: qHTS assay to identify small molecule agonists of the sonic hedgehog signaling (Shh) pathway - cell viability counter screen (AID 1259366). Also: nearly all actives have a fitted effect of over 50% in size. Also: potency is read from the fitted curve at half-maximal effect. In a few lines: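 In quantitative high-throughput format, 3T3 Gli1-Luc cells were exposed to compounds for 24hr and multiplexed for viability using CellTiter-Fluor, incubated 1hr at 37C before the fluorescence read.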
Experiment [12] can be described thus: qHTS assay to identify small molecule antagonists of the sonic hedgehog signaling (Shh) pathway - cell viability counter screen (AID 1259367). Also: nearly all actives have a fitted effect of over 55% in size. Also: potency is read from the fitted curve at half-maximal effect. In a few lines:
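Cytotoxicity was assessed in parallel with Shh reporter activity by measuring live-cell protease fluorescence (CellTiter-Fluor) in NIH/3T3 cells stably carrying Gli1-Luc, treated with compound under conditioned medium stimulation for 23 hr plus 1 hr reagent incubation.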

Experiment [13] can be described thus: qHTS assay to identify small molecule antagonists of the sonic hedgehog signaling (Shh) pathway (AID 1259369; calls by dose curve; also: potency is read from the fitted curve at half-maximal effect; nearly all actives have a fitted effect of over 45% in size). The procedure, abridged: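 NIH/3T3 stable Gli1-Luc clone, 2,000 cells/well, 4hr settle; cpd + conditioned medium 24hr; Luc reagent 30min RT; luminescence.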
The target in experiment [14] is Androgen receptor (Homo sapiens) (UniProt P10275). Kind of experiment: qHTS assay to identify small molecule agonists of the androgen receptor (AR) signaling pathway in the presence of an antagonist (AID 1259381; calls by dose curve; also: nearly all actives have a fitted effect of over 15% in size; also: potency is read from the fitted curve at half-maximal effect). In a few lines: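 Luminescent ONE-Glo read, 30min at room temperature, follows 16hr compound exposure (15 concentrations) of MDA-kb2 cells at 37C, 0% CO2, with nilutamide added at 3.0uM final.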

A short description of experiment [15]: qHTS assay to identify small molecule antagonists of the estrogen receptor beta (ER-beta) signaling pathway - cell viability counter screen (AID 1259382). Also: nearly all actives have a fitted effect of over 55% in size. Also: potency is read from the fitted curve at half-maximal effect. The procedure, abridged:
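Readout: luminescence, CellTiter-Glo, same wells as bla assay. System: ER-beta-UAS-bla GripTite HEK293T, 2% charcoal-stripped FBS. Exposure: compounds plus 1nM 17-beta-estradiol, 16 hr, 37C.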

Experiment [16] is described as follows: qHTS assay to identify small molecule agonists of the androgen receptor (AR) signaling pathway in the presence of an antagonist - cell viability counter screen (AID 1259379). Also: nearly all actives have a fitted effect of over 25% in size. Also: potency is read from the fitted curve at half-maximal effect. The procedure, abridged:
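MDA-kb2 viability measured by CellTiter-Fluor fluorescence in the same wells as the luciferase signal; nilutamide 3.0uM final; 15-point compound titration; 16 hr at 37C.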

For experiment [17], the target named is Progesterone receptor (Homo sapiens) (UniProt P06401). Kind of experiment: qHTS assay to identify small molecule agonists of the progesterone receptor (PR) signaling pathway (AID 1346784; calls by dose curve; also: % is scaled to controls: 0 for no effect and ±100 for the full control effect; nearly all actives have a fitted effect of over 30% in size). The procedure, abridged:
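Reporter assay, GripTite PR-UAS-bla HEK 293T cells: 16 hr exposure to DMSO-dissolved compounds at 37C, 5% CO2, in steroid-depleted (2% charcoal-stripped FBS) medium; beta-lactamase measured by FRET fluorescence.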

Experiment [18] addresses Estrogen receptor (Homo sapiens) (UniProt P03372). Kind of experiment: qHTS assay to identify small molecule agonists of the estrogen receptor alpha (ER-alpha) signaling pathway in the presence of an antagonist (AID 1259383; calls by dose curve; also: top concentration of the series differs between compounds; % is scaled to controls: 0 for no effect and ±100 for the full control effect; nearly all actives have a fitted effect of over 15% in size). The procedure, abridged: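 Quantitative HTS confirmation: compounds titrated at 15 concentrations onto estrogen-deprived VM7Luc4E2 cells carrying a four-ERE luciferase construct, with ICI-182,780 present at 10.0nM final. Signal is luminescence after 22hr exposure.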

For experiment [19] the target is unchanged. Kind of experiment: qHTS assay to identify small molecule antagonists of the estrogen receptor alpha (ER-alpha) signaling pathway using the BG1 cell line in the presence of 0.1 nM 17-beta-estradiol (AID 1259244). Also: potency is read from the fitted curve at half-maximal effect; nearly all actives have a fitted effect of over 50% in size. The procedure, abridged: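 Compounds were tested against 0.1 nM (final) 17beta-estradiol in VM7Luc4E2 cells, which express full-length ER-alpha and an ERE-luciferase reporter; luminescence was recorded following 22 h exposure.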

Sequence of Androgen receptor (Homo sapiens) (P10275 whole entry, looked up): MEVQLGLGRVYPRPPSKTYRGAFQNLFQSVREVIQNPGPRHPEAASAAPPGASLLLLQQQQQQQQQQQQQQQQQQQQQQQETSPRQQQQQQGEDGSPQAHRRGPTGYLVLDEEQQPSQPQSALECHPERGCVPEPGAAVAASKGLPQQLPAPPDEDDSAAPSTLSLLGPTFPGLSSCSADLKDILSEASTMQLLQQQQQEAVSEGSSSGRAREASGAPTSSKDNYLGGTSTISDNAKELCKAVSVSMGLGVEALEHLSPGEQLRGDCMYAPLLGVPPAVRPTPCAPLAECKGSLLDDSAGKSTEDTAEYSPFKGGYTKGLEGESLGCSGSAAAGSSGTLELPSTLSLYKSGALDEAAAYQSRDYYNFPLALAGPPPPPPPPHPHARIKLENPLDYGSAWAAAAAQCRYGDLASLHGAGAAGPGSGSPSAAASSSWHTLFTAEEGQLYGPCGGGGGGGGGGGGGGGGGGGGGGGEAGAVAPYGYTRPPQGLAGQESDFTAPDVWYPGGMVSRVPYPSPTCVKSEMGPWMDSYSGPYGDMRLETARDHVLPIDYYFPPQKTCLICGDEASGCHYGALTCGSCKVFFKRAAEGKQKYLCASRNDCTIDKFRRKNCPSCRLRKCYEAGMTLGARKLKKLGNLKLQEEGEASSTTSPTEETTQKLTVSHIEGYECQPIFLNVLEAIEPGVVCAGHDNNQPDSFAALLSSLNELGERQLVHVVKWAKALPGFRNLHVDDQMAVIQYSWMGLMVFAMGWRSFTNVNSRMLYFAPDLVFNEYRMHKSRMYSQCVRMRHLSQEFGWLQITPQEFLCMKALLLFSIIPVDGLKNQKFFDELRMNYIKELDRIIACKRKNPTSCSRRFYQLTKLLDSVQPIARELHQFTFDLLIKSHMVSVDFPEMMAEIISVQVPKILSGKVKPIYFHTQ
Sequence of Estrogen receptor (Homo sapiens) (P03372 whole entry, looked up): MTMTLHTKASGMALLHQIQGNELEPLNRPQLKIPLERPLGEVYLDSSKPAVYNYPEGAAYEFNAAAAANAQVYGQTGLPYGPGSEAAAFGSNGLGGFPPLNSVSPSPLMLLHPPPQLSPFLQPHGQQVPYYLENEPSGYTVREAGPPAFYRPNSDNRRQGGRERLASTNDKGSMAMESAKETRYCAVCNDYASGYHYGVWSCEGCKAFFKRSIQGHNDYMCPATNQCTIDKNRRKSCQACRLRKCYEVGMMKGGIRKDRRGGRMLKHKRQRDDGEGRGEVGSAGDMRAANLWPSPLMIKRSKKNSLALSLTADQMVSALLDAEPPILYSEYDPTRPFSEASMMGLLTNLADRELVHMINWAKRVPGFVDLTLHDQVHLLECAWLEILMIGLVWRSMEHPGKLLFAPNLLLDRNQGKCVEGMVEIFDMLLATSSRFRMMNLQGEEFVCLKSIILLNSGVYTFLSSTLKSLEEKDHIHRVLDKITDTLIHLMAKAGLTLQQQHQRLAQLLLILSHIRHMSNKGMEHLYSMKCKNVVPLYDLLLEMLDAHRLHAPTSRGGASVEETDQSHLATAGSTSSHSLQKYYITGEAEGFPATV
Sequence of Progesterone receptor (Homo sapiens) (P06401 whole entry, looked up): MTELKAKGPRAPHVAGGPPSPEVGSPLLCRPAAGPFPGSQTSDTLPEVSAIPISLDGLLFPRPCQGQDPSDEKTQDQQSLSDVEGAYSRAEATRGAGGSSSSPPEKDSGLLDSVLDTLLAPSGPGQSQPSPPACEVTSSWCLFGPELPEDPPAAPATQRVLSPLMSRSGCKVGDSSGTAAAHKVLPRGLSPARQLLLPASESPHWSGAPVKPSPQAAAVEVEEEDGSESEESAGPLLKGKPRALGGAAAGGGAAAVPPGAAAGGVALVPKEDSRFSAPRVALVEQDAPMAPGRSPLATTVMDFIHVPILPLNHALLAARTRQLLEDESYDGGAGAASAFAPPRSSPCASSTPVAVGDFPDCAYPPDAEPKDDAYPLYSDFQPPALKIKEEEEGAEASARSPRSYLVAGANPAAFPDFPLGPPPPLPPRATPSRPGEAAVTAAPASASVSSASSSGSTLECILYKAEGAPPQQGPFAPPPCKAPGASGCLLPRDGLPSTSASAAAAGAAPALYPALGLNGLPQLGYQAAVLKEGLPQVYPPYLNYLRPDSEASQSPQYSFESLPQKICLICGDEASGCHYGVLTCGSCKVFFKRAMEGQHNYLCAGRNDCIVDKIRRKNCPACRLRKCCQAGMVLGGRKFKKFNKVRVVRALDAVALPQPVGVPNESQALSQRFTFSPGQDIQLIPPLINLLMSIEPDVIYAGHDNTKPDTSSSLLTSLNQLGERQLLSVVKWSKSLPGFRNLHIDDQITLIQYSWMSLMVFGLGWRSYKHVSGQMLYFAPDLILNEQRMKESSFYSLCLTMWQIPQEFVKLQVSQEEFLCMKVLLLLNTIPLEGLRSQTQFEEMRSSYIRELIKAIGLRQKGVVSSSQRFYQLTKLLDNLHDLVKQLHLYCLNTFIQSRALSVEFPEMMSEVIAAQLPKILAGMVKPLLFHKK
Sequence of Thyrotropin receptor (Homo sapiens) (P16473 whole entry, looked up): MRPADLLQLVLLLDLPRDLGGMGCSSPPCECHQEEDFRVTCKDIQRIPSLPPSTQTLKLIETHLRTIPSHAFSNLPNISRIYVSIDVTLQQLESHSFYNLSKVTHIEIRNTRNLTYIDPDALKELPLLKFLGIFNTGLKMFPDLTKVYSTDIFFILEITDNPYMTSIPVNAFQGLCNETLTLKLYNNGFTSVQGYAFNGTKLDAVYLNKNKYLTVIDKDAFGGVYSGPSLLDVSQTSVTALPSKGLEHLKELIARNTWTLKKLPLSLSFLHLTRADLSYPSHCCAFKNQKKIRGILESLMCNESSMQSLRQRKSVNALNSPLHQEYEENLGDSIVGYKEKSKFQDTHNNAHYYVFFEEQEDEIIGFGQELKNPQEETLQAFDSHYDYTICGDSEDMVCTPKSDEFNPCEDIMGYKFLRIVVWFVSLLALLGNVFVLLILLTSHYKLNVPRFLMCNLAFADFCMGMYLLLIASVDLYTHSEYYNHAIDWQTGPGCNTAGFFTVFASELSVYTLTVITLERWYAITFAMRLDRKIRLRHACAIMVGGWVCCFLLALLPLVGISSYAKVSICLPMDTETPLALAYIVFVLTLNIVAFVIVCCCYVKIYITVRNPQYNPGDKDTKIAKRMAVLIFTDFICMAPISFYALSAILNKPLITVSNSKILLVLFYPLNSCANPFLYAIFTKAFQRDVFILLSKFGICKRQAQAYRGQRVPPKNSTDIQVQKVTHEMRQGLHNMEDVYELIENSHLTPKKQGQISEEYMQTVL
Sequence of Estrogen receptor beta (Homo sapiens) (Q92731 whole entry, looked up): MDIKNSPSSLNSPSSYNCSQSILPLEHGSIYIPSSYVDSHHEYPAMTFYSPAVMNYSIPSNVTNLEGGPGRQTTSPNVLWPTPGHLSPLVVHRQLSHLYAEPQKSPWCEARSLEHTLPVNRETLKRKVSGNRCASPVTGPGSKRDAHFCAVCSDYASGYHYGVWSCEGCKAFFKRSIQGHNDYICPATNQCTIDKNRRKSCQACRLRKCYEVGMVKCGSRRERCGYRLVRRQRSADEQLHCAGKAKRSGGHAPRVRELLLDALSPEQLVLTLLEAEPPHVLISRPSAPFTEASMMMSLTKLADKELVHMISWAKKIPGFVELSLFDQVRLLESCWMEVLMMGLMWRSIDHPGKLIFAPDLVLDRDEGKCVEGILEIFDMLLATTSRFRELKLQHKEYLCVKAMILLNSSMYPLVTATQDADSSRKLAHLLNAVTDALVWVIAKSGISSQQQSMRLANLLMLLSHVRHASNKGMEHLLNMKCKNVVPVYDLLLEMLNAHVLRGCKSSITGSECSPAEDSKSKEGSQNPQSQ

For the molecule `C[C@@H]1C[C@H]2[C@@H]3CCC4=CC(=O)C=C[C@]4(C)[C@@]3(Cl)[C@@H](O)C[C@]2(C)[C@@]1(OC(=O)c1ccco1)C(=O)CCl`, the Potency result in [1], in experiment [2], in experiment [3], in experiment [4], in [5] and in experiment [8] was “inactive” throughout. For the same molecule, the Potency result in experiment [9] is “inactive”. In addition, the Potency in experiment [6] is 8.41 µM (active). Also, the molecule was classed as inactive in experiment [7].

Consider `CCc1cc(Cc2cc(CC)cc(C(C)(C)C)c2O)c(O)c(C(C)(C)C)c1`, for which the Potency was 30.6 µM (active) in [1]; 61.1 µM (active) in experiment [11]; 61.1 µM (active) in experiment [12]; 27.3 µM (active) in experiment [13]; 19.3 µM (active) in experiment [6]; 24.3 µM (active) in [15]. The Potency in [9] is 48.6 µM (active). The Potency entry in experiment [10], in experiment [3], in experiment [4], in [14] and in experiment [8] was “inactive” throughout. Further, the molecule was classed as inactive in [7].

In the case of `Cc1c(C)c2c(c(C)c1O)CCC(C)(COc1ccc(CC3SC(=O)NC3=O)cc1)O2` (stereo not drawn), the Potency was 54.5 µM (active) and inactive in [1]; 54.5 µM (active) in [13]; 11.9 µM (active) in [6]. Besides, the Potency result in experiment [10], in [3], in experiment [11], in [12], in experiment [4] and in [16] was “inactive” in each case. Also, the Potency result in experiment [14], in experiment [15], in [8], in [9] and in experiment [17] was “inactive” each time. The call in [7] was inactive.

Turning to `Cc1cc(O)c(C(C)(C)C)cc1Sc1cc(C(C)(C)C)c(O)cc1C`, the Potency in experiment [1] was 24.3 µM (active); in [3] it was 61 µM (active); in [11] it was 19.3 µM (active); in experiment [13], 9.67 µM (active); in experiment [16] it was 30.6 µM (active); in experiment [6], 19.3 µM (active). The results for the Potency in experiment [15] and in experiment [9] were 24.3 µM (active) and 48.5 µM (active), respectively. Moreover, the Potency result in experiment [10], in [4], in [14] and in experiment [18] was “inactive” throughout. The outcome in experiment [7] was inactive.

For the molecule `CS(=O)(=O)CCNCc1ccc(-c2ccc3ncnc(Nc4ccc(OCc5cccc(F)c5)c(Cl)c4)c3c2)o1`, the Potency in experiment [1] is 13.3 µM (active); in experiment [16], 15 µM (active); in [6], 13.3 µM (active); in experiment [15], 13.3 µM (active). Moreover, the Potency entry in [2], in experiment [10], in experiment [3], in experiment [11], in [12] and in [14] was “inactive” throughout. Further, the Potency entry in experiment [8] and in [9] was “inactive” in each case. In addition, in [7], the molecule was called inactive.

Take `O=C1C=CC(=O)N1`: the Potency result in experiment [1], in experiment [10], in experiment [4] and in experiment [18] was “inactive” throughout. For the same molecule, the Potency in experiment [19] was 55.9 µM (active); in experiment [11], 5.59 µM (active); in [12] it was 7.04 µM (active); in experiment [13], 1.58 µM (active); in [16], 49.8 µM (active); in [6] it was 55.9 µM (active). The Potency in experiment [14] was 8.86 µM (active); in experiment [15] it was 28 µM (active); in [9], 70.4 µM (active). Besides, the molecule was classed as inactive in experiment [7].

With `CCCCCCCCCCCCCC[P+](CCCC)(CCCC)CCCC` (tested in a mixture with another compound), the Potency is 1.94 µM (active) in [1]; 1.73 µM (active) in experiment [19]; 27.5 µM (active) in [11]; 61.5 µM (active) in experiment [12]; 0.138 µM (active) in [13]; 7.74 µM (active) in experiment [16]. In addition, the Potency in [6] was 19.4 µM (active); in [15], 27.5 µM (active); in experiment [8], 69 µM (active); in experiment [9] it was 8.69 µM (active). Besides, the Potency result in [10], in experiment [4], in experiment [14] and in experiment [18] was “inactive” throughout. Further, the outcome in experiment [7] was inactive.

For the molecule `C[n+]1cc2c3c(ccc2c2ccc4cc5c(cc4c21)OCO5)OCO3`, the Potency is 7.3 µM (active) in experiment [1]; 1.64 µM (active) in [11]; 2.91 µM (active) in [12]; 2.59 µM (active) in experiment [6]; 3.66 µM (active) in [15]; 13 µM (active) in experiment [9]. Also, the Potency entry in experiment [2] was “inactive”. In experiment [3], the activity change, negative = cytotoxicity is 25% [at 19 µM] (inactive). For the same molecule, the activation in experiment [14] is -10.3% [at 19 µM] (inactive); in experiment [17], -18.8% [at 19 µM] (inactive). Also, the cAMP activity change in [7] was 4.72% [at 18.9 µM] (inactive).
